Laboratory results published in PubChem BioAssay.

target: Dickkopf-related protein 1 (Homo sapiens) (UniProt O94907); test: DKK1 binders on small-molecule microarrays, primary screen, biochemical, small-molecule microarray, 635 nm fluorescence scan (AID 1106); conditions: DKK1 binding, higher = more signal;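 further: score merges emission near 667 nm with signal to noise over three replicate slides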
Sequence (O94907 whole entry, looked up): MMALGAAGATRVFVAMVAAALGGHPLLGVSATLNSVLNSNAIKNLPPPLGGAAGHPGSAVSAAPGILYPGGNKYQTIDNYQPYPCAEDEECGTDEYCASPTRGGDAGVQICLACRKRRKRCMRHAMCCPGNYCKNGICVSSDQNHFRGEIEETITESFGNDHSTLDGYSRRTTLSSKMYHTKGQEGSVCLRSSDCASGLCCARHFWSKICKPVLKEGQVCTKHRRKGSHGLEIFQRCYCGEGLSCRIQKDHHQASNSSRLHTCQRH

Going from `C=CCNC(=O)[C@H]1[C@@H]2C(=O)O[C@@H](c3ccccc3)[C@@H](c3ccccc3)N2[C@@H](c2ccc(O)cc2)[C@]12C(=O)N(C(=O)OCCOC)c1ccc(C#Cc3ccc(OC)cc3)cc12` to `COCCOC(=O)N1C(=O)[C@@]2(c3cc(C#CCC(C(=O)OC)C(=O)OC)ccc31)[C@H](C(N)=O)[C@H]1C(=O)O[C@H](c3ccccc3)[C@H](c3ccccc3)N1[C@@H]2c1ccccc1OCCO`, the composite z-score rises from 0.211 to 0.47.

Going from `O=C1OC[C@@H](c2ccccc2)n2cc(/C=C/c3ccccc3)cc21` to `O=C1O[C@H](c2ccccc2)[C@H](c2ccccc2)N2[C@H]1[C@@H](C(=O)O)[C@]1(C(=O)Nc3ccccc31)[C@H]2c1ccc(OCCO)cc1`, the composite z-score falls from -0.161 to -0.449.

Compared with `COc1c(C)cc(-c2nc(-c3ccccc3)c3c(c2C)CO[Si]3(C(C)C)C(C)C)cc1C`, `C=CCN1C(=O)[C@]2(O[C@H](CCO)[C@@H]([Si](C)(C)c3ccc(OC)cc3)[C@@H]2C)c2cc(N3C(=O)c4ccccc4Oc4ccccc43)ccc21` is lower in composite z-score: 0.305 for the first, 0.107 for the second.

First: C=C(CCCC)/C(=C/C[C@@H](OC(C)=O)c1cccc(OCCO)c1)c1cc(C(=O)OC)ccc1OC
Second: C=C(COC)C(=O)CC[C@@H](OC(=O)c1ccccc1-c1ccccc1C(=O)O)c1ccccc1OCCO
The composite z-score of the first is lower: -0.08 for the first, 0.902 for the second.

Compared with `CC1CC/C=C\[C@H]2OC34C=CCN(C(C)C)C(=O)[C@H]3N(C(C)CO)C(=O)[C@@H]4C2C(=O)O1` (stereo partly drawn), `O=C1C2C=CC(C(O)C3CC=CCC3)N(Nc3ccc([N+](=O)[O-])cc3)C2C(=O)N1c1ccccc1` (stereo not drawn) is higher in composite z-score: 0.165 for the first, 0.386 for the second.

Going from `CCCCC(=C=CC[C@@H](O)c1ccc(OCCO)cc1)CCO` to `CC(C)(C)OC(=O)CC[C@]1(C(N)=O)N=C(c2ccc(OCCCO)cc2)O[C@H]1c1ccccc1N=[N+]=[N-]`, the composite z-score rises from -0.549 to -0.307.

Going from `COc1ccc(C(=O)Nc2ccc(CN3C(=O)[C@]4(O[C@H](CC(=O)N(CCO)Cc5ccccc5)[C@@H]([Si](C)(C)c5ccc(OC)cc5)[C@@H]4C)c4ccccc43)cc2)cc1` to `COc1ccc(CCNC(=O)[C@@H]2c3ccccc3C(=O)N(C(C)C)[C@H]2c2ccc(CO)cc2)cc1`, the composite z-score falls from 1.1 to -0.995.

Compared with `COC(=O)[C@@]1(Cc2ccc(F)cc2)[C@H]2c3cc(C(=O)N(C)C)n(Cc4ccc(C(F)(F)F)nc4)c3C[C@H]2CN1C(=O)c1ccccc1`, `COC(=O)Cn1c(C(=O)N(C)C)cc2c1C[C@H]1CN(C(=O)c3ccccc3)[C@@](Cc3ccccc3)(C(=O)OC)[C@@H]21` is lower in composite z-score: 0.638 for the first, -0.578 for the second.

Compared with `O=C(NCCN1CCOCC1)[C@@H]1c2ccccc2C(=O)N(CC23CC4CC(CC(C4)C2)C3)[C@H]1c1ccc(CO)cc1`, `COC(=O)[C@@]1(Cc2ccc(F)cc2)[C@H]2c3cc(C(=O)N4CCCC4)n(C[C@H](O)CO)c3C[C@H]2CN1C(=O)c1ccccc1` is higher in composite z-score: 0.0037 for the first, 0.145 for the second.

Going from `CO[C@H]1O[C@H](CO)[C@@H](OC(=O)Nc2cccc(F)c2)[C@H](OC(=O)Nc2ccc3c(c2)OCO3)[C@@H]1OC(=O)Nc1ccc2c(c1)OCO2` to `COc1cccc(C)c1NC(=O)O[C@H]1[C@H](OC(=O)Nc2ccc3c(c2)OCO3)[C@H](OC(=O)Nc2ccc3c(c2)OCO3)[C@@H](OC)O[C@@H]1CO`, the composite z-score rises from 0.229 to 0.487.

Compared with `CN(C)CCCCCCNC(=O)[C@@H]1C[C@@H]2C(=O)N[C@@H](CCCC[N+](C)(C)C)C(=O)N2[C@@H]1c1cccc(OCCO)c1`, `CCOC(=O)C[C@H]1[C@H](OC(=O)Cc2ccc3c(c2)OCO3)[C@@H](NC(=O)CC(C)C)c2cc(OCCCO)ccc2N1C(=O)c1ccc2ccccc2n1` is higher in composite z-score: -0.377 for the first, 0.743 for the second.

First: CN(C)C(=O)[C@]1(CCS(=O)(=O)c2ccccc2)N=C(c2ccc(OCCCO)cc2)O[C@@H]1c1ccccc1CN=[N+]=[N-]
Second: CCOC(=O)C[C@H]1[C@H](OC(=O)c2ccccc2-c2ccccc2)[C@@H](NC(=O)CC(C)C)c2cc(OCCCO)ccc2N1C(=O)c1ccccc1
The composite z-score of the first is lower: -0.142 for the first, 0.523 for the second.

Compared with `CN1C(=O)C2C=CC(C(O)c3ccc([N+](=O)[O-])cc3)N(Nc3ccccc3)C2C1=O` (stereo not drawn), `C[C@@]1([C@@H](NS(=O)(=O)c2cccc3cccnc23)c2ccc(-c3ccccc3)cc2)C[C@H]1C1CCCCC1` is lower in composite z-score: -0.157 for the first, -0.473 for the second.

Going from `C=C(/C=C\CNS(=O)(=O)c1ccc(C)cc1)[C@H](O)[C@H]1CCCN1S(=O)(=O)c1ccccc1[N+](=O)[O-]` to `O=C1O[C@@H](c2ccccc2)[C@@H](c2ccccc2)N2[C@@H](c3ccc(OCCO)cc3)[C@]3(C(=O)Nc4ccc(C#CC5=CCCCC5)cc43)[C@@H](C(=O)Nc3nc4ccccc4s3)[C@H]12`, the composite z-score falls from 0.524 to -0.188.
